This note sets out measurements from PubChem BioAssay (Tox21).

Inconclusive results are not listed. Unmarked numbers belong to inactive results. Active and inactive are the calls of the source. The call rests on the fitted dose curve; in most records, active means well fitted activation curve with a large enough effect in the repeat runs; inconclusive means weak or mixed curves; inactive means flat fitted curve, though single readings scatter.
On the % scale 0 is the no-effect control and ±100 the full control effect; potency means the concentration at half of the fitted maximal effect.

A short description of the experiment: A CellTox Green Cytotoxicity Assay to monitor cytotoxicity in HepG2 cells - 16 hour (AID 1224876). Further: nearly all actives have a fitted effect of over 45% in size. Particulars: CellTox Green fluorescence; series mostly up to 76.8 µM; cytotoxicity increase: at the top concentration. An excerpt: National Center for Advancing Translational Sciences [NCATS]
NIH Chemical Genomics Center [NCGC]
U.S. Environmental Protection Agency [EPA]
National Institutes of Environmental Health Sciences [NIEHS]
National Toxicology Program [NTP]
Cell-based models are critical for drug discovery. Determining the natural cytotoxic effects resulting from test compounds is an essential research activity. A CellTox Green Cytotoxicity Assay to monitor cytotoxicity in real time of continues cell culture during 40 hours of the compound treatment was used to screen Tox21 10K library compounds in HepG2 cells. CellTox Green Cytotoxicity Assay is a nonlytic, homogeneous, biofluorescent method to measure cytotoxicity in cell culture after experimental manipulation. The assay system uses a proprietary asymmetric cyanine dye that is excluded from viable cells but preferentially stains the dead cell's DNA. […] Viable cells produce no appreciable increases in fluorescence. Therefore, the fluorescence signal produced by the binding interaction with dead cell DNA is proportional to cytotoxicity.
The mixture of HepG2 cell suspension and reagents were dispensed at 600cells/6 ul/well in 1536-well tissue culture treated black solid bottom plates using a Multidrop dispenser. After the assay plates were incubated at a 37 C/5% CO2 incubator for 5 hours, 23 nL of compounds dissolved in DMSO, positive and negative controls was transferred to the assay plate by a pintool work station. The plates were incubated at 37 C for 40 hours. The fluorescence intensity were measured at 0h, 8h, 16h, 24h, 32h and 40h time points using ViewLux plate reader during compound treatment.
For `CNCCCC1c2ccccc2C=Cc2ccccc21`, the Potency is 23.9 µM (active).
Consider `CCCC1C(CC)=CC(CC)=CN1c1ccccc1` (stereo not given), for which the “cytotoxicity increase” value is 8.2%.
On the same count and under the same terms, with `CCCC(=O)O[C@]1(C(=O)COC(=O)CC)CC[C@H]2[C@@H]3CCC4=CC(=O)CC[C@]4(C)[C@H]3[C@@H](O)C[C@@]21C` the figure was -6.66% [at 15.8 µM]; with `C[N+](C)(C)CCOC(N)=O`, -6.14% [at 35.3 µM]; with `CC(=O)[C@H]1CC[C@H]2[C@@H]3C[C@H](C)C4=CC(=O)CC[C@]4(C)[C@H]3[C@@H](O)C[C@]12C`, 0.322% [at 35.3 µM].
Consider `CCC(C(=O)OCCN(CC)CC)c1ccccc1` (stereo not given), for which the “cytotoxicity increase” value was -4.79% [at 35.3 µM].
Same read-out and setting: with `O=C(O)c1c(O)c(-c2ccccc2)nc2ccccc12` the figure was -9.14% [at 35.3 µM].
Same read-out and setting: with `OCCSc1ccccc1` the figure was 6.78%; with `CCOC(=O)CC(=O)C(=O)OCC`, -0.809%.
The same measure, in the same setting: with `Cc1ccccc1N1C(=O)c2cc(S(N)(=O)=O)c(Cl)cc2NC1C` (stereo not given) the figure was -3.35% [at 35.3 µM]; with `CCCCCCCCSCCO`, 25%.
On to `CC(C)C(=O)O`, for which the “cytotoxicity increase” value is -2.76%.
Still for that read-out and setting: with `CC1CC(=O)NN=C1c1ccc(NCC(C)(C)NCC(O)COc2cc(Cl)ccc2C#N)cc1` (stereo not given) the figure was -14.4% [at 35.3 µM].
Take `Cc1cc(O)c(C(C)C)cc1Cl`: the Potency is 24.5 µM (active).
Consider `CC[C@@H]([C@H](C)O)n1ncn(-c2ccc(N3CCN(c4ccc(OC[C@@H]5CO[C@@](Cn6cncn6)(c6ccc(F)cc6F)C5)cc4)CC3)cc2)c1=O`, for which the “cytotoxicity increase” value is 5.22% [at 35.3 µM].
The same measure, in the same setting: with `CCc1cccc(N(C)C(N)=Nc2cccc3ccccc23)c1` the figure was 24.3% [at 35.3 µM].
Same read-out and setting: with `Nc1ccc(Cl)cc1[N+](=O)[O-]` the figure was -1.45%.
Still for that read-out and setting: with `NC(=O)Cn1c(=O)cc(CCN2CCN(c3nccc4sccc34)CC2)c2ccc(F)cc21` the figure was -2.61%; with `COc1cc2c(N3CCN(C(=O)Nc4ccc(OC(C)C)cc4)CC3)ncnc2cc1OCCCN1CCCCC1`, 11.1% [at 35.3 µM]; with `O=C(Nc1ccccc1)Nc1ccccc1`, -13.7%.
For the molecule `CC(=O)OCC(=O)[C@H]1CC[C@H]2[C@@H]3CCC4=CC(=O)CC[C@]4(C)[C@H]3CC[C@]12C`, the “cytotoxicity increase” value is -0.491% [at 35.3 µM].
On to `CC(=O)Nc1ccc(N)cc1`, for which the “cytotoxicity increase” value was -6.9%.
The same measure, in the same setting: with `CCC(C(=O)OCCOCCN(CC)CC)c1ccccc1` (stereo not given) the figure was -22.5% [at 35.3 µM]; with `O=C(O)C(Cc1cc(I)c(O)c(I)c1)c1ccccc1` (stereo not given), 0.222% [at 35.3 µM].
On the same count and under the same terms, with `CC(N)CN` (stereo not given) the figure was -1.34%; with `Fc1c(F)c(F)c(Br)c(F)c1F`, -6.99%; with `O=C(O)c1snc(Cl)c1Cl`, 0.328%.
For the molecule `Cc1ccc(S(=O)(=O)NC2CCCCC2)cc1`, the “cytotoxicity increase” value was -1.56%.
On the same count and under the same terms, with `CO[C@H]1C=CO[C@@]2(C)Oc3c(C)c(O)c4c(O)c(c5c(c4c3C2=O)=NC2(CCN(CC(C)C)CC2)N=5)NC(=O)/C(C)=C\C=C/[C@H](C)[C@H](O)[C@@H](C)[C@@H](O)[C@@H](C)[C@H](OC(C)=O)[C@@H]1C` the figure was -0.378%; with `CC(C)(C)CC(C)(C)c1ccc(OCCO)cc1`, 2.19%.
The same measure, in the same setting: with `CC(CCc1ccc2c(c1)OCO2)NN` (stereo not given) the figure was 1.04% [at 35.3 µM]; with `O=C(O)c1ccc(CO)o1`, -8.34%.
Take `C[C@@H]1C[C@H]2[C@@H]3CCC4=CC(=O)C=C[C@]4(C)[C@@]3(F)[C@@H](O)C[C@]2(C)[C@H]1C(=O)CO`: the “cytotoxicity increase” value is 17.5% [at 35.3 µM].
On the same count and under the same terms, with `CCN(Cc1cccc(S(=O)(=O)O)c1)c1ccc(C(=C2C=CC(=[N+](CC)Cc3cccc(S(=O)(=O)[O-])c3)C=C2)c2ccccc2)cc1` the figure was -2.61% [at 35.3 µM].
On the same count and under the same terms, with `CCCCC(CC)C(=O)OCCOCCOCCOCCOC(=O)C(CC)CCCC` (stereo not given) the figure was -0.102%.
Still for that read-out and setting: with `Nc1ccc(C(=O)OCCCOC(=O)c2ccc(N)cc2)cc1` the figure was 2.75%.
Regarding `CC(=O)Oc1ccc2c(c1)CC[C@@H]1[C@@H]2CC[C@]2(C)[C@@H](O)CC[C@@H]12`, the “cytotoxicity increase” value is 11.4% [at 35.3 µM].
Consider `Cc1cc(O)c2c(O)c3c(O)cccc3cc2c1`, for which the “cytotoxicity increase” value was -6.65% [at 35.3 µM].
On the same count and under the same terms, with `CC(=O)N(c1onc(C)c1C)S(=O)(=O)c1ccc(N)cc1` the figure was 2.51% [at 35.3 µM]; with `CCOC(=O)/C=C/C(=O)O`, 8.3%.
